# Screens from PubChem.
# Compounds with a hit are over-represented: about 3.8% of the library has one in this group of screens.
# FGF22 binding – binders of human FGF22 protein, primary screen, FGF22 synaptogenesis inhibitor project, biophysical, thermal shift, single point; Fibroblast growth factor 22 (Homo sapiens), Q9HCT0; recombinant FGF22 thermal shift, SYPRO orange fluorescence; percent of sucrose octasulfate shift, DMSO zero; activity (Tm shift, normalised), % at 9.99 µM; 340,000 tested, 1.5% active;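 active = mean Tm shift, scaled 0 neutral to 100 positive control, at about 1.3% or above, every replicate too, limit read from the data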
# Target sequence (Q9HCT0 whole entry, looked up): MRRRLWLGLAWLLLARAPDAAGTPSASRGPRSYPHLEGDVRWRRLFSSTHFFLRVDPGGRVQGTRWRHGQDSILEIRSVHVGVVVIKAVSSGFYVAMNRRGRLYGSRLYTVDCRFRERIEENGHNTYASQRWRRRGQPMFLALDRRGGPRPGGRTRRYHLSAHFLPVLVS
# rRNA inh HTS – reduced GFP signal of wild-type E. coli, primary screen, bacterial rRNA inhibitor project, GFP/RFP fluorescence, OD600, single point; E. coli WT GFP vs humanized-ribosome RFP mutants, 24 h; stronger effect = lower value; DMSO median 0, no signal -100; GFP signal change (wild-type ribosome), % (concentration not given with the values); 350,000 tested, 1.6% active; AID 720706, 2013;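 active = significant combined selectivity score with lowered wild-type GFP, culture density cut under 30%, mutant RFP and density less affected; inactive = any of these conditions unmet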
# ADAM17 inh – ADAM17 inhibitors, primary screen, biochemical, QFRET; recombinant ADAM17, EDANS/DABCYL FRET peptide cleavage; inhibition, % at 6.95 µM; Disintegrin and metalloproteinase domain-containing protein 17 (Homo sapiens), P78536; 370,000 tested, 0.83% active;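 active = inhibition above the mean of compounds lying between control limits plus 3 SD, set per campaign, cut at about 8.5% in these data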;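 note: 0% = DMSO-only wells as the low control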
# KLK7 zymogen act – proKLK7 zymogen activators, primary screen, biochemical, fluorescence intensity; activation, % at 7 µM; Kallikrein-7 (Homo sapiens), P49862; 370,000 tested, 0.9% active; purified proKLK7, EDANS-DABCYL substrate fluorescence; 100% is mature enzyme control, 0% vehicle;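 active = activation above the mean of all tested compounds plus 3 SD, computed per campaign excluding outliers beyond control limits, cut at about 13% in these data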
# Target sequence (P49862 whole entry, looked up): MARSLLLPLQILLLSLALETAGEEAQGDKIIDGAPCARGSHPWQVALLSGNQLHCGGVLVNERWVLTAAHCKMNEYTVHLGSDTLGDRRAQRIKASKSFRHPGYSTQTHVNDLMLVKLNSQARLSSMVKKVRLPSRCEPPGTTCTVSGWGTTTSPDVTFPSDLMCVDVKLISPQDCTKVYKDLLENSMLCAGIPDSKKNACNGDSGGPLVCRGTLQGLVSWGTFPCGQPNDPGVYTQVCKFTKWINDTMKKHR
# ADAM10 inh – human ADAM10 inhibitors, primary screen, biochemical, QFRET, HTS; 370,000 tested, 0.62% active; Disintegrin and metalloproteinase domain-containing protein 10 (Homo sapiens), O14672; inhibition, % at 7 µM; recombinant ADAM10, EDANS/DABCYL FRET peptide cleavage, 3 h;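 active = inhibition above a per-campaign cutoff equal to the mean of compounds falling between control-based bounds plus 3 SD, cut at about 20% in these data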;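 note: 0% = DMSO wells while the 100% control is not disclosed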
# proKLK7 act conf – proKLK7 zymogen activators, confirmation, biochemical, fluorescence intensity, triplicate | shares compounds with KLK7 zymogen act | purified proKLK7, EDANS-DABCYL substrate fluorescence; scaled: vehicle 0, mature enzyme 100 | activation, % at 7 µM | 3,200 tested, 68% active | AID 686949, 2013;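 active = activation, as change over the incubation, above the mean of all tested compounds plus 3 SD, cut at about 13% in these data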
# EDANS interfere – EDANS-DABCYL substrate optical interference, artefact control for kallikrein-7 zymogen activator project, biochemical, fluorescence intensity, high throughput | activation, % at 7 µM | 3,200 tested, 80% active | no enzyme, 4 h; solvent 0%, active enzyme control 100% | AID 686952, 2013 | shares compounds with KLK7 zymogen act;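 active = activation above the all-compound mean plus 3 SD, ignoring values outside control-based bounds, cut at about 4.8% in these data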;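 note: value is the 4 h activation minus the activation read at time zero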
# K7 EDANS ctr – counter-screen for kallikrein-7 activators: EDANS-DABCYL interference, dose response. shares compounds with KLK7 zymogen act. EDANS-DABCYL peptide fluorescence interference, no enzyme. EC50, µM. 250 tested, 20% active. AID 720493;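 active = compounds that raise the fluorescence signal in this interference counterscreen, with EC50 at or below 10 µM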;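 note: intact quenched peptide substrate alone read at 355 nm excitation and 520 nm emission; signal is fluorescence gain from T0 to T4 after four hours at room temperature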
# An asterisk follows results filed as active; i = inactive; x = not tested or not shown.
SMILES,FGF22 binding,rRNA inh HTS,ADAM17 inh,KLK7 zymogen act,ADAM10 inh,proKLK7 act conf,EDANS interfere,others
O=C(C[C@@H]1CC[C@@H]2[C@H](COC[C@H](O)CN2C(=O)c2cccnc2)O1)NCc1ccc(Cl)cc1,-0.5,3.7,x,x,x,x,x,
CCCN1C[C@@H](C)[C@@H](OC)CN(C)C(=O)c2ccc(NC(=O)C3CC3)cc2OC[C@H]1C,0.1,2.8,x,x,x,x,x,
CCCn1c(-c2cccs2)nc2nc3ccccc3nc21,x,x,i,41.5*,i,-55.1,-64.0,
C[C@@H]1CN([C@@H](C)CO)C(=O)c2cc(-c3cccc(F)c3)cnc2O[C@@H]1CN(C)C(=O)c1ccccn1,-0.1,1.4,x,x,x,x,x,
Cc1ccccc1NC(=S)N(CCc1c(C)[nH]c2ccc(F)cc12)Cc1cccnc1,x,-35.2,3.0,-0.3,1.3,x,x,
COc1ccc2[nH]c3c(=O)n(Cc4ccncc4)cnc3c2c1,0.0,0.9,-300.6,12.7*,i,7.5,9.8*,
C=CCNC(=O)CSc1ncc2c(n1)-c1c(csc1SC)CC2,0.7,8.7,i,46.4*,i,59.0*,68.8*,
C[C@]12c3[nH]c4cc(-c5ccco5)ccc4c3CCN1C(=O)[C@@H](CC(=O)NCc1cccc(C(F)(F)F)c1)C[C@@H]2C(=O)N1CCOCC1,0.0,8.8,-125.2,16.1*,-436.6,-1.4,-2.2,
COc1ccc2c(c1)CCC1(C)CC(=O)C(Br)=C21 (stereo unspecified),0.1,-50.0,i,124.3*,i,71.3*,75.7*,
O=C(O)CCC(=O)NN1C(=O)c2ccccc2NC1c1ccc(F)cc1 (stereo unspecified),-0.4,5.7,-230.8,17.4*,i,37.9*,30.6*,K7 EDANS ctr=>69.5
Nc1ccc2nc(-c3cccs3)[nH]c2c1,-0.4,6.2,i,73.0*,i,67.1*,69.2*,
COc1cccc(CNC(=O)c2ccc3c(c2)N(C)CCS3)c1OC,0.1,-3.3,i,37.6*,i,68.7*,47.2*,K7 EDANS ctr=>69.5
CN1CCSc2ccc(C(=O)NCc3ccccc3F)cc21,0.0,-1.5,-380.1,29.3*,i,30.6*,13.4*,K7 EDANS ctr=>69.5
COc1cc(C(Nc2ccccn2)c2c(NC(=O)c3ccco3)sc(C)c2C)cc(OC)c1OC (stereo unspecified),43.8*,3.1,-2.5,25.6*,4.7,-34.4,-31.6,
CCCCn1nc2cc(C(=O)NCc3ccco3)ccc2c1OCC,x,x,-166.3,5.5,i,x,x,
COCC(=O)Nc1ccc2c(c1)C(=O)N(C)C[C@@H](OC)[C@@H](C)CN(Cc1ccccc1OC)[C@H](C)CO2,0.0,2.6,x,x,x,x,x,
COCCn1c(-c2ccco2)nc2nc3ccccc3nc21,x,x,i,42.6*,i,62.3*,82.0*,
COc1cc(C(=S)N2CCCC2)ccc1OS(=O)(=O)c1ccc(NC(C)=O)cc1,1.0,-11.5,0.2,0.3,0.6,x,x,
COc1ccccc1S(=O)(=O)N[C@@H]1CC[C@H](CCNC(=O)C2CCCCC2)O[C@H]1CO,-0.2,-1.3,x,x,x,x,x,
CC(C)NC(=O)c1onc(CSc2ccccc2)c1C(=O)O,0.0,-0.5,-2.0,-0.6,4.1,x,x,
CCCCn1c(=O)[nH]c2nc3cc(N)ccc3nc2c1=O,0.0,66.8,-6.6,2.8,-28.5,x,x,
COc1ccc(/C=N/NC(=O)c2nc(Cl)c(Cl)c(N)c2Cl)cc1COc1ccccc1F,x,x,-118.2,42.1*,-392.2,58.8*,72.5*,
COCC(=O)N(C)C[C@H]1Oc2cc(C#CC(C)C)ccc2S(=O)(=O)N([C@@H](C)CO)C[C@H]1C,-0.2,1.8,x,x,x,x,x,
Cc1nc2nc(-c3cccs3)cn2nc1C,x,x,-193.7,68.2*,i,67.7*,66.3*,
COc1ccc(OC)c(C(c2c(C)[nH][nH]c2=O)c2c(C)[nH][nH]c2=O)c1,-1.2,14.1,-9.2,12.9*,-20.7,20.5*,20.0*,
SMILES,FGF22 binding,rRNA inh HTS,ADAM17 inh,KLK7 zymogen act,ADAM10 inh,proKLK7 act conf,EDANS interfere,others
CCOc1ccc(C(=O)NC(=S)N(Cc2ccccc2)Cc2ccccc2)cc1,0.1,-9.4,2.5,-1.1,12.5,x,x,
Cc1ccc(S(=O)(=O)NCC(=O)OCC(=O)NCc2ccc3c(c2)OCO3)cc1,0.1,6.7,-2.7,0.2,-5.8,x,x,
Nc1ccc2c(c1)[nH]c(=O)c1cc(N)ccc12,-0.5,-10.3,-238.1,98.6*,i,61.2*,71.5*,
CN1CCN(C(=O)c2cnn3c(C(F)(F)F)cc(-c4cccs4)nc23)CC1,x,x,-53.2,18.6*,-203.0,28.7*,25.1*,
C[C@H](CO)N1C[C@H](C)[C@H](CN(C)C(=O)C2CCC2)Oc2cc(-c3ccc(F)cc3)ccc2S1(=O)=O,x,-18.6,x,x,x,x,x,
COC(=O)COc1ccccc1/C=C1/NC(=O)NC1=O,x,x,-6.5,1.2,-20.4,x,x,
COc1ccc(NC(=O)NNC(=O)CCc2ccc(O)c(O)c2)cc1OC,-0.7,7.5,-70.5,24.1*,-126.6,26.7*,24.2*,
CC1(C)Cc2c(c(N3CCOCC3)nc3sc(-c4ccc(C(=O)O)o4)c(N)c23)CO1,x,x,-51.1,46.1*,-144.3,22.1*,22.9*,
S=C1NCN(Cc2ccco2)CN1CCc1ccccc1,0.0,x,-3.2,0.2,-4.0,x,x,
COc1ccccc1-c1nnc(N(C)C(=O)C2CCCO2)s1 (stereo unspecified),x,x,-36.5,17.8*,-119.1,26.3*,26.2*,
COc1ccc(C(=O)COc2ccc3ccc(=O)oc3c2)cc1,0.0,5.2,-13.6,1.9,-32.4,x,x,
COc1ccc(NS(=O)(=O)c2cccc(C(=O)N/N=C(/C)c3ccc(-n4ccnc4)cc3)c2)cc1,-0.3,-0.6,-3.0,-1.4,-15.8,x,x,
CCOC(=O)Nc1cccnc1Sc1ccc(Cl)cc1,0.0,4.5,-3.8,0.7,-11.7,x,x,
CC(=O)c1ccc(NC(=O)c2ccc(C)c(Br)c2)cc1,0.2,0.1,1.4,-0.2,6.4,x,x,
Cc1c(CCC(=O)NCCC(=O)O)c(=O)oc2cc3occ(-c4ccccc4)c3cc12,-0.3,-20.4,-33.9,-1.1,-94.0,x,x,
COc1ccccc1CNC(=O)C[C@@H]1CC[C@H]2[C@@H](COC[C@@H](O)CN2C(=O)Nc2ccccc2)O1,-0.3,0.5,x,x,x,x,x,
CC(C)CNC(=O)COC(=O)c1cc(Cl)cc(Cl)c1N,x,0.9,-481.8,21.3*,i,-9.0,-16.4,
